The source of these data is PubChem BioAssay AID2417 (National Center for Advancing Translational Sciences (NCATS), 2010).

Screen size: about 140,000 compounds; about 4,300 (3.1%) were called active. Roughly 21% stayed inconclusive and do not appear here. Shown is part of a subset that was picked to be rich in actives. A number with no mark means an inactive call.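 How the source made its calls: active means readout at or below -70, meaning at least 70% loss of cells showing the perinucleolar compartment, a nuclear body marking cancer cells; inconclusive means readout between -30 and a set limit; inactive means the rest.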

The test in a line: High Content Assay for Compounds that inhibit the Assembly of the Perinucleolar Compartment.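 Further: plate controls were DMSO wells for no effect and camptothecin positive control wells for full effect.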 To be noted: PC3M PTB-GFP, PNC prevalence imaging, 16 h; at 10 µM; stronger effect = lower value. In outline: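 Read-out is percentage of cells bearing a perinucleolar compartment, from automated 20x imaging of fixed, Hoechst-stained PC3M PTB-GFP cells. Cells were seeded 4 h, then exposed 16 h to compound (23 nl of library stock) in duplicate plates.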
In the case of `CC1(C)CC(=O)C(N=Nc2ccc(S(=O)(=O)N3CCCCCC3)cc2)=C(O)C1`, the activity change (PNC), negative = inhibition was 24.1%.

As to `Cc1cc(=O)oc2ccc(OCC(=O)O)cc12`, the activity change (PNC), negative = inhibition was 55.8%.

With `CCOC(=O)NC(=O)C(=CNc1cccc(OC)c1)C(=O)NC(=O)OCC`, the activity change (PNC), negative = inhibition is 45.4%.

Turning to `N=c1c2c(-c3ccccc3)c(-c3ccccc3)oc2ncn1Cc1ccco1`, the activity change (PNC), negative = inhibition is 34.2%.

Regarding `O=C(NCc1cccs1)C(=O)NCC1OCCCN1S(=O)(=O)c1ccc(F)cc1` (centres undefined), the activity change (PNC), negative = inhibition is 17.8%.

With `CCCSc1nc2[nH]ncc2c(=O)[nH]1`, the activity change (PNC), negative = inhibition is 26.1%.

As to `Fc1ccc2c(c1)C(c1cccnc1)=NNC(c1cccs1)=N2`, the activity change (PNC), negative = inhibition is 17.9%.

For `CCC(CC)C(=O)N1CCN(c2cccc(C)c2C)CC1`, the activity change (PNC), negative = inhibition is -15.3%.

Regarding `CCCC(NC(=O)c1ccco1)c1nc2ccccc2[nH]1` (centres undefined), the activity change (PNC), negative = inhibition is 16.4%.

Regarding `CCOC(=O)CNC(=O)CSc1nnnn1-c1cc(C)ccc1C`, the activity change (PNC), negative = inhibition was -8.66%.

Turning to `Cc1cc(C)n(C(=O)c2ccc(S(=O)(=O)N3CCCC3)cc2)n1`, the activity change (PNC), negative = inhibition is 5.75%.

As to `Cc1noc(COc2ccccc2OCC(O)CNC(C)(C)C)n1` (centres undefined), the activity change (PNC), negative = inhibition is -3.16%.

Take `O=C(c1cccc(C(=O)N2CCc3ccccc32)n1)N1CCc2ccccc21`: the activity change (PNC), negative = inhibition is 8.65%.

For the compound `CCOC(=O)C1=C(CSc2nnnn2C)N(C)C(=O)NC1c1ccccc1` (centres undefined), the activity change (PNC), negative = inhibition was 19.9%.

In the case of `O=C(CCc1ccccc1)Nc1nn[nH]n1`, the activity change (PNC), negative = inhibition was 50.3%.

Consider `CCCCCNC(=O)c1cccnc1SCC(=O)Nc1ccccc1OC`, for which the activity change (PNC), negative = inhibition was -119% (active).

Turning to `CCOC(=O)c1nn(-c2ccccc2F)c2nc(Nc3ccccc3)cc(=O)n12`, the activity change (PNC), negative = inhibition is -91% (active).

With `CC1CCN(c2ccc(S(=O)(=O)Nc3cc(C(=O)O)cc(C(=O)O)c3)cc2[N+](=O)[O-])CC1`, the activity change (PNC), negative = inhibition was -0.23%.

As to `Cc1ccc(S(=O)(=O)NC(C)C(=O)Nc2ccccc2C(=O)N2CCCC2)cc1` (centres undefined), the activity change (PNC), negative = inhibition is 12.1%.

Consider `COC(=O)c1ccc(NC(=O)CSc2nnc(-c3ccncc3)n2C)cc1`, for which the activity change (PNC), negative = inhibition was -12.9%.

As for `CCOC(=O)c1ccc(N/C(=N/S(=O)(=O)c2ccccc2)c2ccccc2)cc1`, the activity change (PNC), negative = inhibition was 3.77%.

Consider `CCOC(=O)N1CCN(CC(=O)c2c(C)[nH]c3ccccc23)CC1`, for which the activity change (PNC), negative = inhibition is -18.6%.

For `Cc1cc(NC(=O)COC(=O)COc2ccc(Cl)cc2C)c([N+](=O)[O-])cc1C`, the activity change (PNC), negative = inhibition was -20.6%.

Take `Cc1noc(COc2ccccc2OCc2onc(C)c2Cl)c1Cl`: the activity change (PNC), negative = inhibition is -100% (active).

As to `Cc1cc(C(=O)Nc2c(C)nn(Cc3ccccc3)c2C)on1`, the activity change (PNC), negative = inhibition is 36%.

Take `CCOC(=O)N1CCN(C(=O)C2CCN(Cc3ccc(OC)cc3OC)CC2)CC1`: the activity change (PNC), negative = inhibition was 33.2%.

For the compound `COc1ccccc1N1N=C(c2cccs2)CC1c1ccccc1` (centres undefined), the activity change (PNC), negative = inhibition was -19.6%.

Regarding `Cc1[nH]c2ccccc2c1C(=O)COC(=O)c1c(-c2ccccc2)noc1C`, the activity change (PNC), negative = inhibition was -121% (active).

Turning to `NS(=O)(=O)c1ccc(NC(=O)COC(=O)C2(c3ccc(F)cc3)CCCC2)cc1`, the activity change (PNC), negative = inhibition was 50%.

Consider `NS(=O)(=O)c1ccc(CCNC(=S)Nc2ccc(S(N)(=O)=O)cc2)cc1`, for which the activity change (PNC), negative = inhibition is 74.6%.

On to `CC(=O)N/C(=C/c1ccc(OC(F)F)cc1)C(=O)O`, for which the activity change (PNC), negative = inhibition was -25.2%.

Turning to `CC1CCN(c2ccc(C(=O)Nc3nnc(C4CC4)s3)cc2[N+](=O)[O-])CC1`, the activity change (PNC), negative = inhibition is -87.1% (active).

As for `N#CC1=C(SCc2ccc(C#N)cc2)N=C(N)C(c2nc(-c3ccccc3)cs2)C12CCCCC2` (centres undefined), the activity change (PNC), negative = inhibition was -112% (active).

Take `O=C(Cc1cccs1)Nc1cccc(-c2nc3ccccc3[nH]2)c1`: the activity change (PNC), negative = inhibition is 3.35%.

Consider `CC(C)c1ccc(N2CC(C(=O)Nc3nccs3)CC2=O)cc1` (centres undefined), for which the activity change (PNC), negative = inhibition was 21.8%.

With `O=C(Cn1cc(C(F)(F)F)ccc1=O)N/N=C/c1ccc(Cl)cc1Cl`, the activity change (PNC), negative = inhibition is 32%.

`Cc1cccc(N2CCN(C(=O)c3ccccc3NC(=O)C3CCCCC3C(=O)O)CC2)c1` (centres undefined): the activity change (PNC), negative = inhibition is 0.826%.

On to `CCCCN(C)C(=O)C1CCN(Cc2ccccn2)CC1`, for which the activity change (PNC), negative = inhibition was -84.5% (active).

On to `Cc1cnc(C(=O)OCC(=O)Nc2ccc(Cl)cc2Cl)cn1`, for which the activity change (PNC), negative = inhibition is 261%.

On to `N#CC1=C(SCc2ccccc2)NC(=O)C(C#N)C12CCCC2` (centres undefined), for which the activity change (PNC), negative = inhibition was 9.75%.

As for `O=C(CC1NCCNC1=O)Nc1cc(Cl)cc(Cl)c1` (centres undefined), the activity change (PNC), negative = inhibition was 29.9%.

With `COc1ccc(C(C(=O)NC2CCCCC2)N(C(=O)Cc2c[nH]c3ccccc23)c2ccccc2)cc1OC` (centres undefined), the activity change (PNC), negative = inhibition was 32.6%.

As to `COc1ccc(NC(=O)CN2CCN(S(=O)(=O)c3ccc(F)cc3)CC2)cc1Cl`, the activity change (PNC), negative = inhibition was -123% (active).

As to `COc1ccc(N2C(=O)C(O)C2c2ccc(C)cc2)cc1` (centres undefined), the activity change (PNC), negative = inhibition was -29.1%.

Regarding `COc1ccc(/C=C(\C#N)C(=O)NCCCn2ccnc2)cc1`, the activity change (PNC), negative = inhibition is 60.5%.

With `C=CCNC(=O)/C(=C\c1cccc([N+](=O)[O-])c1)NC(=O)c1ccccc1`, the activity change (PNC), negative = inhibition is 48.8%.

Take `CC1CCCCN1S(=O)(=O)c1ccc(S(=O)(=O)N(CC(=O)Nc2ccccc2)Cc2cccs2)cc1` (centres undefined): the activity change (PNC), negative = inhibition is -17.2%.

As for `CSCCC(Nc1ccc(S(=O)(=O)N2CCOCC2)cc1[N+](=O)[O-])C(=O)OCC(=O)N(C(C)C)C(C)C` (centres undefined), the activity change (PNC), negative = inhibition is -25.5%.

In the case of `O=C(NCCc1ccccc1)C1CCC(Cn2c(=O)c3ccccc3n(Cc3cccnc3)c2=O)CC1` (centres undefined), the activity change (PNC), negative = inhibition was 13.2%.

For the compound `CC(C)(C)c1cc(C(=O)NCc2cccnc2)ccn1`, the activity change (PNC), negative = inhibition is 47.5%.

`Cc1cc(=O)oc2cc(OCC3CC(c4ccccc4Cl)=NO3)ccc12` (centres undefined): the activity change (PNC), negative = inhibition is -89.5% (active).

For the compound `COc1ccc(NC(=O)c2c(SC)nsc2SC)cc1`, the activity change (PNC), negative = inhibition was -6.12%.

With `CC1(C)C2CC=C(/C=N/NC(=O)c3ccc(Cl)cc3)C1C2` (centres undefined), the activity change (PNC), negative = inhibition was 14.2%.

In the case of `Cc1ccccc1NC(=O)CNc1ccccc1N1CCCCC1`, the activity change (PNC), negative = inhibition is -94.9% (active).

Take `COc1ccccc1N1CCN(CC(=O)NC(=O)NCc2ccco2)CC1`: the activity change (PNC), negative = inhibition is -19.8%.

`CCOc1ccc2nc(C(=O)N3CCCC(C)C3)sc2c1` (centres undefined): the activity change (PNC), negative = inhibition is 6.06%.

With `Cc1ccccc1OCC(=O)Nc1nc(C)c(C(=O)N(C)C)s1`, the activity change (PNC), negative = inhibition is -15.1%.

Consider `CCc1nc(N2CCN(c3nc(C)cc(C)n3)CC2)c2oc3ccccc3c2n1`, for which the activity change (PNC), negative = inhibition is -21.5%.

In the case of `O=C(NC(=S)NC1CCSC1=O)c1ccccc1F` (centres undefined), the activity change (PNC), negative = inhibition is 12.8%.
